Reference: PubChem BioAssay (EPA / NIEHS)
Records with an inconclusive call do not appear. Activity calls are given as the source filed them. The calls were made as follows: active = hit-call score of the fitted dose curve at least 0.9, where 1 is the maximum; inconclusive = response in the unintended direction; inactive = score below 0.9.

Target: Oxysterols receptor LXR-alpha (Homo sapiens) (UniProt Q13133)
Assay: ATG_LXRa_TRANS: Attagene TRANS-FACTORIAL HepG2 Assay for human Liver X Receptor alpha (LXRa) (AID 2282980)
Conditions: HepG2 Attagene TRANS reporter, LXRa transactivation
In short: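 Read-out: reporter transcript levels by RT-PCR plus capillary electrophoresis, fluorescence intensity. Transiently transfected HepG2, exogenous NR-GAL4 chimera, GAL4-UAS reporters; 24 h compound exposure. Activity = increase over DMSO negative control.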

Oxysterols receptor LXR-alpha (Homo sapiens), sequence (Q13133 whole entry, looked up): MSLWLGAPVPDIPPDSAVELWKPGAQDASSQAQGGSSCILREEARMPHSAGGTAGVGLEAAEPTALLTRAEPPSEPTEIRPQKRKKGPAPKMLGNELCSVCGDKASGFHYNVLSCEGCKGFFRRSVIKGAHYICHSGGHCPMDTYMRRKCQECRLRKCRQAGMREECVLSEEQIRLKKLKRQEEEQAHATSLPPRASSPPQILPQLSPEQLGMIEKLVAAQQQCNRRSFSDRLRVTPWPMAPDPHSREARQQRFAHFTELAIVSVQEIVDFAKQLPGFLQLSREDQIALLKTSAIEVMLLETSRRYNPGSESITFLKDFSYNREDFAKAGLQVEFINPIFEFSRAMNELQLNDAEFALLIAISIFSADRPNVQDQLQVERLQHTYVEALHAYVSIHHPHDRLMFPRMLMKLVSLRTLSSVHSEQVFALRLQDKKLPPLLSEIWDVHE

outcome, inactive:
O=CC1CC1, Cc1ccc(N/N=c2\c(=O)cc/c(=N/Nc3ccc(S(=O)(=O)O)cc3)c2=O)c(C)c1, O=C1C(N(CO)C(=O)NCO)N(CO)C(=O)N1CO (configuration not stated), CC(C)(Oc1ccc(C2CC2(Cl)Cl)cc1)C(=O)O (configuration not stated), CCCCCCCC[N+](C)(CCCCCCCC)CCCCCCCC, O=C(O)C(c1ccc(Cl)cc1)c1ccc(Cl)cc1, CCCNC(=O)NS(=O)(=O)c1ccc(Cl)cc1, CCOC(=O)CC(C(C)=O)C(C)=O, S=C(NC1CCCCC1)NC1CCCCC1, CO[Si](OC)(OC)c1ccccc1, CCOCC(=O)O, C=CC(=O)NC(C)(C)CS(=O)(=O)O, CCCOCCOCCOCCO, C1CN(SSN2CCOCC2)CCO1, C=C[Si](OC(C)=O)(OC(C)=O)OC(C)=O, CC(=O)OC(C)C, CC1(C)S[C@@H]2[C@H](NC(=O)COc3ccccc3)C(=O)N2[C@H]1C(=O)O, CC/C=C\CCOC(=O)CCCCC, COC=O, CCCc1ccc(OC)cc1, CCC(C)C=O (configuration not stated), CC(=O)OCc1ccco1, CN1C(=O)N(C)C(O)C1O (configuration not stated), OCCc1ccncc1, COc1cc(C)ccc1C(C)C, C=CC=CC=CCCCCC, [Cl][In]([Cl])[Cl]

Target: Oxysterols receptor LXR-beta (Homo sapiens) (UniProt P55055)
Sequence (P55055 whole entry, looked up): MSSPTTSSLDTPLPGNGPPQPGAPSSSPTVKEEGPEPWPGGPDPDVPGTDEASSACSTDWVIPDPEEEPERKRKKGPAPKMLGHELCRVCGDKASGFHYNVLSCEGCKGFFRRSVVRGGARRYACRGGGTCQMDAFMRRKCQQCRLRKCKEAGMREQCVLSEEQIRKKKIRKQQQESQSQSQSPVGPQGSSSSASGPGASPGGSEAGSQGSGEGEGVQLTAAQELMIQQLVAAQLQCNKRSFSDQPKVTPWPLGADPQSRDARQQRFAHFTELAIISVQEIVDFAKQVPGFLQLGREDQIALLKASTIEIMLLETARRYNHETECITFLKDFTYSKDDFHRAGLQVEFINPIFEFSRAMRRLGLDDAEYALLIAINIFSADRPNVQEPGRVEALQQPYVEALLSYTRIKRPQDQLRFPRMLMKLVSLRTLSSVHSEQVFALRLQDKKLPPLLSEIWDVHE
Assay: ATG_LXRb_TRANS: Attagene TRANS-FACTORIAL HepG2 Assay for human Liver X Receptor beta (LXRb) (AID 2282981)
Conditions: HepG2 Attagene TRANS GAL4-LXRb reporter, mRNA
In short: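 Gain-of-signal mRNA reporter endpoint, DMSO as negative control. Transiently transfected HepG2 cells carrying the NR-Gal4 chimera and GAL4-UAS reporter units were treated 24 h; transcripts quantified by RT-PCR and capillary electrophoresis fluorescence.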

outcome, inactive:
O=C1CCCC(=O)O1, O=S1(=O)OC(c2ccc(O)cc2)(c2ccc(O)cc2)c2ccccc21, O=c1c2ccccc2nnn1CCl, CC(C)=CCC[C@H](C)CCO, CCCOCCOCCOCCO, C=C[Si](OC(C)=O)(OC(C)=O)OC(C)=O, O=S(=O)(O)CC(O)CCl (configuration not stated), NNC(=O)c1cccc(C(=O)NN)c1, CCCCCCCC(C)=O, CCOc1ccc(N)c([N+](=O)[O-])c1, COC(=O)/C=C/C(C)=C\C=C\C(C)=C\C=C\C=C(C)\C=C\C=C(C)\C=C\C(=O)O, CCN(CC#N)c1cccc(C)c1, Cc1cc(C)c(C)c(C)c1, N#CCc1ccc(Cl)cc1Cl, O=C(O)c1cc2ccccc2nc1C(=O)O
